Measurements: PubChem BioAssay AID1159580 (chemical genetic matrix, 2015)
Screen size: about 5,500 compounds; about 2,000 (36%) were called active. Inconclusive results (about 18%) are left out. Rule as the data show it: active = normalized growth mostly below about 0.91 (no sharp cut-off); inconclusive = no clear call, values can overlap the other calls; inactive = mostly above about 0.92. The list shows a part of the results.

Test: chemical genetic growth profiling, strain panel (AID 1159580);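 also: tested at 20 µM; growth read once vehicle control cultures reached saturation at 30 °C; 1 = growth at the plate median or of vehicle wells; lower values mean less growth of the strain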
Conditions: S. cerevisiae deletion strains, growth OD

Measured: normalized growth

O=c1ccc2ccc(O)cc2o1
inactive: locus YAL021C, strain ccr4, active compounds read low 1.05 | locus YAL026C, strain drs2, active compounds read low 0.984 | locus YAL030W, strain snc1, active compounds read low 0.999 | locus YBL061C, strain skt5, active compounds read low 0.991 | locus YBR009C, strain hhf1, active compounds read low 1.01 | locus YBR023C, strain chs3, active compounds read low 1.01 | locus YBR171W, strain sec66, active compounds read low 0.987 | locus YBR231C, strain swc5, active compounds read low 0.976 | locus YBR279W, strain paf1, active compounds read low 1.01 | locus YCL011C, strain gbp2, active compounds read low 1.01 | locus YCL016C, strain dcc1, active compounds read low 1.02 | locus YCL069W, strain vba3, active compounds read low 0.996 | locus YCR088W, strain abp1, active compounds read low 0.996 | locus YDL005C, strain med2, active compounds read low 0.981 | locus YDL040C, strain nat1, active compounds read low 0.988 | locus YDR001C, strain nth1, active compounds read low 0.988 | locus YDR069C, strain doa4, active compounds read low 0.993 | locus YDR137W, strain rgp1, active compounds read low 1.02 | locus YDR159W, strain sac3, active compounds read low 0.972 | locus YDR195W, strain ref2 0.942 | locus YDR297W, strain sur2, active compounds read low 0.986 | locus YDR334W, strain swr1, active compounds read low 0.985 | locus YDR335W, strain msn5, active compounds read low 1 | locus YDR392W, strain spt3, active compounds read low 0.96 | locus YEL003W, strain gim4, active compounds read low 0.988 | locus YEL037C, strain rad23, active compounds read low 0.985 | locus YEL061C, strain CIN8 (second series), active compounds read low 0.989 | locus YER015W, strain faa2, active compounds read low 1.01 | locus YER016W, strain bim1, active compounds read low 0.996 | locus YER111C, strain swi4, active compounds read low 0.981 | locus YER155C, strain BEM2 (second series), active compounds read low 0.986 | locus YFR010W, strain ubp6, active compounds read low 0.976 | locus YGL167C, strain pmr1, active compounds read low 0.99 | locus YGL173C, strain kem1, active compounds read low 0.988 | locus YGL227W, strain vid30, active compounds read low 0.983 | locus YGL240W, strain doc1, active compounds read low 0.976 | locus YGL253W, strain hxk2, active compounds read low 0.972 | locus YHR013C, strain ard1, active compounds read low 0.997 | locus YHR027C, strain rpn1, active compounds read low 0.981 | locus YHR142W, strain chs7, active compounds read low 1.01 | locus YJL092W, strain hpr5, active compounds read low 0.994 | locus YJL095W, strain BCK1 (second series), active compounds read low 1 | locus YJL115W, strain asf1, active compounds read low 0.985 | locus YJL129C, strain trk1, active compounds read low 0.972 | locus YJL154C, strain vps35, active compounds read low 0.988 | locus YJL164C, strain tpk1, active compounds read low 1.01 | locus YJL166W, strain qcr8, active compounds read low 1 | locus YKL160W, strain elf1, active compounds read low 1.01 | locus YKR026C, strain gcn3, active compounds read low 0.991 | locus YKR091W, strain srl3, active compounds read low 0.992 | locus YLL001W, strain dnm1, active compounds read low 1.01 | locus YLL026W, active compounds read low 1 | locus YLL041C, strain sdh2, active compounds read low 0.992 | locus YLR027C, strain aat2, active compounds read low 1.01 | locus YLR221C, strain rsa3, active compounds read low 0.98 | locus YLR258W, strain gsy2, active compounds read low 1.03 | locus YLR262C, strain YPT6 (second series), active compounds read low 1.01 | locus YLR320W, strain mms22, active compounds read low 0.975 | locus YLR342W, strain FKS1, active compounds read low 1 | locus YLR357W, strain rsc2, active compounds read low 0.996 | locus YLR370C, strain arc18, active compounds read low 1 | locus YLR384C, strain iki3, active compounds read low 0.988 | locus YML120C, strain ndi1, active compounds read low 1.01 | locus YMR058W, strain fet3, active compounds read low 0.99 | locus YMR125W, strain sto1, active compounds read low 1.01 | locus YMR129W, active compounds read low 0.993 | locus YMR205C, strain PFK2, active compounds read low 1.02 | locus YMR231W, strain pep5, active compounds read low 0.982 | locus YNL071W, strain lat1, active compounds read low 1 | locus YNL209W, strain ssb2, active compounds read low 1.01 | locus YNL248C, strain rpa49, active compounds read low 0.999 | locus YNL322C, strain KRE1 (second series), active compounds read low 0.996 | locus YNR049C, strain mso1, active compounds read low 0.979 | locus YOR001W, strain rrp6, active compounds read low 0.931 | locus YOR070C, strain gyp1, active compounds read low 0.999 | locus YOR080W, strain dia2, active compounds read low 0.992 | locus YOR083W, strain WHI5, active compounds read low 1.03 | locus YOR106W, strain vam3, active compounds read low 1.03 | locus YOR265W, strain rbl2, active compounds read low 0.994 | locus YOR270C, strain vph1, active compounds read low 0.985 | locus YOR290C, strain snf2, active compounds read low 1 | locus YPL051W, strain arl3, active compounds read low 0.997 | locus YPL078C, strain atp4, active compounds read low 1.01 | locus YPL106C, strain sse1, active compounds read low 1.03 | locus YPL240C, strain hsp82, active compounds read low 0.998
